Structures are written as SMILES. Activity calls are given as the source filed them. Rule for the calls: active = hit-call score of the fitted dose curve at least 0.9, where 1 is the maximum; inactive = score below 0.9.

Common to all, as to settings: mRNA level, 48 h; actives raise or lower the signal
Read-out in assay [1]: Bcl-2 (BAX) gene, BAX (gene 581)
Description: LTEA_HepaRG_BAX: Life Technologies and Expression Analysis (LTEA) Assay for Bcl-2 (BAX) gene using HepaRG (AID 2283470). In outline: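 Human HepaRG cells treated in duplicate for 48 h across eight concentrations (max 100 uM, 0.5% DMSO); BAX expression measured by qRT-PCR.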

Read-out in assay [2]: adenosine kinase (ADK) gene, ADK (gene 132)
Description: LTEA_HepaRG_ADK: Life Technologies and Expression Analysis (LTEA) Assay for adenosine kinase (ADK) gene using HepaRG (AID 2283471). A digest of the protocol: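 HepaRG (human liver), 48 h chemical exposure, 8-pt half-log series, top 100 uM, 0.5% DMSO vehicle. Readout: ADK mRNA by qRT-PCR vs housekeeping genes; bidirectional curve fit relative to DMSO baseline.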

Read-out in assay [3]: Alpha-fetoprotein (AFP) gene, AFP (gene 174)
Description: LTEA_HepaRG_AFP: Life Technologies and Expression Analysis (LTEA) Assay for Alpha-fetoprotein (AFP) gene using HepaRG (AID 2283472). In outline:
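Measures AFP mRNA change in HepaRG after 48 h chemical exposure (8 half-log concentrations, highest 100 uM, 0.5% DMSO). Fold change relative to DMSO, fitted in both directions.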

Read-out in another assay: BCL2L11 (gene 10018)
Description: LTEA_HepaRG_BCL2L11: Life Technologies and Expression Analysis (LTEA) Assay for Bcl-2 (BCL2L11) gene using HepaRG (AID 2283473). A digest of the protocol:
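HepaRG, 48 h exposure, 8-pt half-log series from 100 uM in 0.5% DMSO, duplicates; qRT-PCR (Fluidigm TaqMan) for BCL2L11, housekeeping-normalized; bidirectional curve fit relative to DMSO baseline.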

Read-out in assay [4]: Apolipoprotein A-V (APOA5) gene, APOA5 (gene 116519)
Description: LTEA_HepaRG_APOA5: Life Technologies and Expression Analysis (LTEA) Assay for Apolipoprotein A-V (APOA5) gene using HepaRG (AID 2283474). A digest of the protocol: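 HepaRG, 48 h chemical exposure in serum-free induction medium, 8-pt half-log series (top 100 uM), 0.5% DMSO vehicle, duplicates. Readout: APOA5 mRNA by qRT-PCR, housekeeping-normalized; bidirectional fit vs DMSO baseline.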

Read-out in assay [5]: Apoptosis regulator Bcl-2 (Homo sapiens) (UniProt P10415)
Description: LTEA_HepaRG_BCL2: Life Technologies and Expression Analysis (LTEA) Assay for Bcl-2 gene using HepaRG (AID 2283475). In outline:
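Each chemical was tested in duplicate on HepaRG cultures held in serum-free induction medium for 48 h, highest concentration 100 uM with half-log dilutions. Transcript levels came from multiplexed qRT-PCR, normalised to housekeeping genes; activity was scored in either direction relative to DMSO.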

Read-out in assay [6]: Bcl-2 (BID) gene, BID (gene 637)
Description: LTEA_HepaRG_BID: Life Technologies and Expression Analysis (LTEA) Assay for Bcl-2 (BID) gene using HepaRG (AID 2283476). In outline: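 Assay used HepaRG hepatic cells treated 48 h in serum-free medium with half-log dilutions from 100 uM. Endpoint: BID mRNA, qRT-PCR, normalized to ACTB/GAPDH/POLR2A.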

Read-out in a further assay: Caspase-3 (Homo sapiens) (UniProt P42574)
Description: LTEA_HepaRG_CASP3: Life Technologies and Expression Analysis (LTEA) Assay for cysteine-aspartic acid protease (CASP3) using HepaRG (AID 2283477). In outline:
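HepaRG, 48 h exposure, 8 conc. (top 100 uM, half-log steps, duplicate), 0.5% DMSO vehicle; qRT-PCR of CASP3 transcript, housekeeping-normalised (ACTB/GAPDH/POLR2A); bidirectional curve fit vs DMSO baseline.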

Read-out in assay [7]: Cytochrome P450 (CYP24A1), CYP24A1 (gene 1591)
Description: LTEA_HepaRG_CYP24A1: Life Technologies and Expression Analysis (LTEA) Assay for Cytochrome P450 (CYP24A1) using HepaRG (AID 2283478). In outline: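 qRT-PCR read-out: CYP24A1 transcript levels normalized to three housekeeping genes, bidirectional curve fits against 0.5% DMSO baseline. Human HepaRG cells treated 48 h with chemicals at eight concentrations from 100 uM in half-log steps.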

Read-out in assay [8]: Cytochrome P450 (CYP1A2), CYP1A2 (gene 1544)
Description: LTEA_HepaRG_CYP1A2: Life Technologies and Expression Analysis (LTEA) Assay for Cytochrome P450 (CYP1A2) using HepaRG (AID 2283479). In outline:
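HepaRG, 48 h exposure, top 100 uM, half-log 8-pt, 0.5% DMSO vehicle, duplicates. Readout: TaqMan qRT-PCR of CYP1A2 mRNA, housekeeping-normalized (ACTB/GAPDH/POLR2A). Gain/loss fit relative to DMSO baseline.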

Read-out in assay [9]: cysteine-aspartic acid protease (CASP8), CASP8 (gene 841)
Description: LTEA_HepaRG_CASP8: Life Technologies and Expression Analysis (LTEA) Assay for cysteine-aspartic acid protease (CASP8) using HepaRG (AID 2283480). A digest of the protocol: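 CASP8 transcript measured by TaqMan qRT-PCR with ACTB/GAPDH/POLR2A normalization, after 48 h chemical exposure of HepaRG cells in serum-free induction medium. Eight concentrations, top 100 uM, half-log steps, 0.5% DMSO vehicle; fits in both directions versus DMSO.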

Read-out in assay [10]: Cytochrome P450 (CYP2B6), CYP2B6 (gene 1555)
The assay can be described thus: LTEA_HepaRG_CYP2B6: Life Technologies and Expression Analysis (LTEA) Assay for Cytochrome P450 (CYP2B6) using HepaRG (AID 2283481). In outline: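 Read-out is CYP2B6 mRNA by TaqMan qRT-PCR, normalized to three housekeeping genes and fitted bidirectionally against 0.5% DMSO baseline. Human HepaRG cells received test chemicals for 48 h, top concentration 100 uM, half-log dilutions.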

Read-out in assay [11]: Cytochrome P450 2C19 (Homo sapiens) (UniProt P33261)
Description: LTEA_HepaRG_CYP2C19: Life Technologies and Expression Analysis (LTEA) Assay for CYP2C19 using HepaRG (AID 2283482). A digest of the protocol: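 HepaRG, 48 h chemical exposure, 8-pt half-log series from 100 uM in 0.5% DMSO, duplicates. Readout: CYP2C19 mRNA by TaqMan qRT-PCR, housekeeping-normalized. Bidirectional fit vs DMSO baseline; phenobarbital 1mM as induction control.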

Read-out in a further assay: CYP2C8 (gene 1558)
Description: LTEA_HepaRG_CYP2C8: Life Technologies and Expression Analysis (LTEA) Assay for CYP2C8 using HepaRG (AID 2283483). In outline: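 CYP2C8 expression measured by TaqMan qRT-PCR and normalized to three housekeeping genes. HepaRG cultures were treated for 48 h with an eight-point half-log series topping at 100 uM, vehicle 0.5% DMSO, duplicates; fitted both directions against DMSO.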

Read-out in a further assay: CYP2C9 (gene 1559)
Description: LTEA_HepaRG_CYP2C9: Life Technologies and Expression Analysis (LTEA) Assay for CYP2C9 using HepaRG (AID 2283484). In outline: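 CYP2C9 transcript level, quantified by TaqMan qRT-PCR against three housekeeping genes, was fitted bidirectionally relative to 0.5% DMSO. HepaRG cultures were treated 48 h, in duplicate, at eight half-log concentrations topping at 100 uM.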

Read-out in a further assay: CYP2E1 (gene 1571)
Description: LTEA_HepaRG_CYP2E1: Life Technologies and Expression Analysis (LTEA) Assay for CYP2E1 using HepaRG (AID 2283485). In outline: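 Assay uses 48 h exposure of HepaRG hepatic cells, eight concentrations to 100 uM. Expression of CYP2E1 is quantified by TaqMan qRT-PCR with ACTB, GAPDH and POLR2A normalization; curves fitted in both directions relative to vehicle.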

Read-out in another assay: CYP4A11 (gene 1579)
The assay can be described thus: LTEA_HepaRG_CYP4A11: Life Technologies and Expression Analysis (LTEA) Assay for CYP4A11 using HepaRG (AID 2283486). In outline:
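CYP4A11 transcript levels were quantified by TaqMan qRT-PCR after HepaRG human liver cells were treated for 48 hours with test chemicals (top 100 uM, half-log dilutions, 0.5% DMSO). Gain or loss of signal was fitted relative to DMSO.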

Read-out in assay [12]: Cytochrome P450 3A4 (Homo sapiens) (UniProt P08684)
The assay can be described thus: LTEA_HepaRG_CYP3A4: Life Technologies and Expression Analysis (LTEA) Assay for CYP3A4 using HepaRG (AID 2283487). In outline:
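CYP3A4 transcript measured by TaqMan qRT-PCR and normalized to three housekeeping genes after 48 h chemical exposure of human HepaRG cells. Top concentration 100 uM, half-log steps, 0.5% DMSO vehicle; gain or loss fitted against DMSO baseline.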

Read-out in assay [13]: Pro-epidermal growth factor (Homo sapiens) (UniProt P01133)
The assay can be described thus: LTEA_HepaRG_EGF: Life Technologies and Expression Analysis (LTEA) Assay for Epidermal growth factor (EGF) using HepaRG (AID 2283489). In outline:
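qRT-PCR readout of EGF transcript after 48 h chemical exposure of HepaRG cells; eight concentrations from 100 uM down in half-log steps, duplicate wells, 0.5% DMSO vehicle. Bidirectional curve fitting against DMSO baseline.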

Read-out in assay [14]: DNA damage-inducible transcript 3 (DDIT3), DDIT3 (gene 1649)
The assay can be described thus: LTEA_HepaRG_DDIT3: Life Technologies and Expression Analysis (LTEA) Assay for DNA damage-inducible transcript 3 (DDIT3) using HepaRG (AID 2283488). In outline:
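Eight-point concentration-response (100 uM highest, half-log dilutions) in HepaRG, 48 h, duplicate wells. Endpoint: qRT-PCR mRNA, normalized (ACTB, GAPDH, POLR2A), bidirectional fitting with DMSO as baseline.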

Chain of Cytochrome P450 2C19 (Homo sapiens) (P33261 whole entry, looked up): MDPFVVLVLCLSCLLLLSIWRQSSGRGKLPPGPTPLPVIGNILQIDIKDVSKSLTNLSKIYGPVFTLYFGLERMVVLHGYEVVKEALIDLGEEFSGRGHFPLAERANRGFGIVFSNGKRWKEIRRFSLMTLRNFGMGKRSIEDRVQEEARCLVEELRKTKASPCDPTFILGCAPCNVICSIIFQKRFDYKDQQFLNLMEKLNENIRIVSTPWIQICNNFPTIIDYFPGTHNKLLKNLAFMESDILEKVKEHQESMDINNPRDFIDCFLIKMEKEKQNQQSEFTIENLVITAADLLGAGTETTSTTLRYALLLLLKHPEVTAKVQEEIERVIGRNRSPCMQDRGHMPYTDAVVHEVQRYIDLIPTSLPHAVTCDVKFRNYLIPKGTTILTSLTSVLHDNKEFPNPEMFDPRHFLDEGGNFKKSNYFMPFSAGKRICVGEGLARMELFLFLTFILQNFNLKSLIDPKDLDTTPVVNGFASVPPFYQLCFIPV
Chain of Caspase-3 (Homo sapiens) (P42574 whole entry, looked up): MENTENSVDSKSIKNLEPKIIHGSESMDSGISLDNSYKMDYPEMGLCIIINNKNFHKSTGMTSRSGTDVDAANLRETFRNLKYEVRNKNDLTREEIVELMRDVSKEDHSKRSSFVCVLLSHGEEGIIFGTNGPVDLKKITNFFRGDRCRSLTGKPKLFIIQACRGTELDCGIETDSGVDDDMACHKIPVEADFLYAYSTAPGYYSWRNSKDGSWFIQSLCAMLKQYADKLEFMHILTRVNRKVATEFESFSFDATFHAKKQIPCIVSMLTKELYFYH
Chain of Cytochrome P450 3A4 (Homo sapiens) (P08684 whole entry, looked up): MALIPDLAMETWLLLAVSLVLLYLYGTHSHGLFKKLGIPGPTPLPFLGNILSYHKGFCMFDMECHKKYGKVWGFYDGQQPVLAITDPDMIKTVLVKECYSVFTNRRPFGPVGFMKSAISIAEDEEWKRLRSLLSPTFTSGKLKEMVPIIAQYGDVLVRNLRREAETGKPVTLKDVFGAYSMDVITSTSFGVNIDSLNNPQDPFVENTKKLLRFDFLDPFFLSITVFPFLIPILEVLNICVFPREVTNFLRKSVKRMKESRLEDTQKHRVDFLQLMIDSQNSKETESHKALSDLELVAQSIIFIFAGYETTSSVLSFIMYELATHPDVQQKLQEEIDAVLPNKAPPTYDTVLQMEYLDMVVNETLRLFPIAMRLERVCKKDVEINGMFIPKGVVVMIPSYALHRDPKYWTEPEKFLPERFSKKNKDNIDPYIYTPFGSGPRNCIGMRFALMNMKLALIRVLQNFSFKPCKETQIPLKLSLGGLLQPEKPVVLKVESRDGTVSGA
Chain of Apoptosis regulator Bcl-2 (Homo sapiens) (P10415 whole entry, looked up): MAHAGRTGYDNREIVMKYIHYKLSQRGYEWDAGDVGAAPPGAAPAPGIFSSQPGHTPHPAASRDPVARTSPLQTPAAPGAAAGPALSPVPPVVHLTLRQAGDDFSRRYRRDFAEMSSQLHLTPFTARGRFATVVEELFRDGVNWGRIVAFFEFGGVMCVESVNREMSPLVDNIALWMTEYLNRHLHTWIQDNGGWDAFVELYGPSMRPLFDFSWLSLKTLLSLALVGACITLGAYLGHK

For orientation: AC50 means the concentration giving half of the maximal activity seen. In the case of `CCCCC(CC)COP(=O)(OCC(CC)CCCC)OCC(CC)CCCC` (configuration not stated), the compound was called inactive (in [1]; in assay [2]; in assay [3]; with BCL2L11 (gene 10018); in assay [4]; in assay [5]). For the same compound, the outcome (in assay [6]; with Caspase-3 (Homo sapiens); in assay [7]; in assay [9]; in the assay with CYP2C8 (gene 1558); in the assay with CYP2C9 (gene 1559)) was inactive. In addition, the call (with CYP4A11 (gene 1579); in [13]) was inactive. Further, the AC50 in assay [8] is 24.6 µM (active); in [10] it was 8.38 µM (active); in [11], 7.79 µM (active); with CYP2E1 (gene 1571) it was 19.3 µM (active); in assay [12] it was 5.79 µM (active).
Regarding `CCCCCCCCCCCCCCCCO`, the compound was called inactive (in assay [1]; in [2]; in assay [3]; with BCL2L11 (gene 10018); in assay [4]; in assay [5]). The compound was classed as inactive (in assay [6]; in the assay with Caspase-3 (Homo sapiens); in assay [7]; in assay [8]; in assay [9]; in [11]). The outcome (with CYP2C8 (gene 1558); with CYP2C9 (gene 1559); in assay [14]; in assay [13]) was inactive. The AC50 in [10] is 13.1 µM (active); with CYP2E1 (gene 1571) it was 50 µM (active); with CYP4A11 (gene 1579), 16.8 µM (active).
Consider `N[C@@H](Cc1c[nH]c2ccccc12)C(=O)O`, for which the outcome (in assay [1]; in [2]; in assay [3]; in the assay with BCL2L11 (gene 10018); in [4]; in assay [5]) was inactive. Besides, the call (in assay [6]; with Caspase-3 (Homo sapiens); in assay [7]; in assay [9]; in assay [10]; in assay [11]) was inactive. Moreover, the compound was called inactive (in the assay with CYP2C8 (gene 1558); in the assay with CYP2C9 (gene 1559); with CYP2E1 (gene 1571); with CYP4A11 (gene 1579); in assay [12]; in assay [13]). In addition, the AC50 in assay [8] was 14.4 µM (active).
`CO[C@@H]1COCC[C@@H]1N[C@@H]1CC[C@@](C(=O)N2CCc3ncc(C(F)(F)F)cc3C2)(C(C)C)C1`: the result (in assay [1]; in assay [2]; in assay [3]; in the assay with BCL2L11 (gene 10018); in [4]; in [5]) was inactive. The compound was classed as inactive (in [6]; with Caspase-3 (Homo sapiens); in assay [7]; in assay [8]; in assay [9]; in assay [10]). In addition, the compound was called inactive (in assay [11]; with CYP2C8 (gene 1558); with CYP2C9 (gene 1559); in the assay with CYP2E1 (gene 1571); in [14]; in assay [13]).
Consider `CCOCCOCCO`, for which the call (in assay [1]; in assay [2]; in assay [3]; with BCL2L11 (gene 10018); in assay [5]; in assay [6]) was inactive. Besides, the outcome (with Caspase-3 (Homo sapiens); in assay [7]; in assay [8]; in assay [9]; in [10]; in assay [11]) was inactive. Moreover, the result (with CYP2C8 (gene 1558); with CYP2C9 (gene 1559); in the assay with CYP2E1 (gene 1571); with CYP4A11 (gene 1579); in assay [12]; in [14]) was inactive. Moreover, the result in assay [13] was inactive.
For the compound `Cc1occc(=O)c1O`, the outcome (in assay [1]; in assay [2]; in assay [3]; with BCL2L11 (gene 10018); in assay [5]; in assay [6]) was inactive. Besides, the compound was called inactive (with Caspase-3 (Homo sapiens); in assay [7]; in [8]; in assay [9]; in assay [10]; in assay [11]). Besides, the compound was classed as inactive (in the assay with CYP2C8 (gene 1558); with CYP2C9 (gene 1559); with CYP2E1 (gene 1571); in the assay with CYP4A11 (gene 1579); in assay [12]; in assay [13]).

Source of the values: PubChem BioAssay (EPA / NIEHS).
